Several values for one entry are separate records, joined by “and”; a condition that tells them apart may be missing. Equal values may be shown once. Inconclusive results are not listed. Activity calls are given as the source filed them. The calls were made as follows, unless noted: active = hit-call score of the fitted dose curve at least 0.9, where 1 is the maximum; inactive = score below 0.9.

Consider 22 compounds from PubChem BioAssay (EPA / NIEHS).

The target of assay [1] is human RAR-related Orphan Receptor beta (RORb), RORB (gene 6096) (UniProt Q92753). The assay can be described thus: ATG_RORb_TRANS: Attagene TRANS-FACTORIAL HepG2 Assay for human RAR-related Orphan Receptor beta (RORb) (AID 2283010; active = hit-call score of the fitted dose curve at least 0.9, where 1 is the maximum). In a few lines:
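Multiplexed transcription-factor reporter assay: HepG2 cells transiently carrying NR-Gal4/GAL4-UAS constructs, 24 h treatment, mRNA quantified by RT-PCR plus capillary electrophoresis fluorescence; activity scored as induction over DMSO.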

In assay [2] the target is human RAR-related Orphan Receptor gamma (RORg), RORC (gene 6097) (UniProt P51449). Briefly: ATG_RORg_TRANS: Attagene TRANS-FACTORIAL HepG2 Assay for human RAR-related Orphan Receptor gamma (RORg) (AID 2283011; active = hit-call score of the fitted dose curve at least 0.9, where 1 is the maximum). In a few lines: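 HepG2 cells transiently transfected with GAL4-UAS reporter units and chimeric RORg-Gal4 construct; after 24 h chemical exposure, reporter mRNA measured by RT-PCR with fluorescent capillary electrophoresis, gain of signal fitted against DMSO.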
Sequence of human RAR-related Orphan Receptor gamma (RORg), RORC (gene 6097) (P51449 whole entry, looked up, the tested form may be a part): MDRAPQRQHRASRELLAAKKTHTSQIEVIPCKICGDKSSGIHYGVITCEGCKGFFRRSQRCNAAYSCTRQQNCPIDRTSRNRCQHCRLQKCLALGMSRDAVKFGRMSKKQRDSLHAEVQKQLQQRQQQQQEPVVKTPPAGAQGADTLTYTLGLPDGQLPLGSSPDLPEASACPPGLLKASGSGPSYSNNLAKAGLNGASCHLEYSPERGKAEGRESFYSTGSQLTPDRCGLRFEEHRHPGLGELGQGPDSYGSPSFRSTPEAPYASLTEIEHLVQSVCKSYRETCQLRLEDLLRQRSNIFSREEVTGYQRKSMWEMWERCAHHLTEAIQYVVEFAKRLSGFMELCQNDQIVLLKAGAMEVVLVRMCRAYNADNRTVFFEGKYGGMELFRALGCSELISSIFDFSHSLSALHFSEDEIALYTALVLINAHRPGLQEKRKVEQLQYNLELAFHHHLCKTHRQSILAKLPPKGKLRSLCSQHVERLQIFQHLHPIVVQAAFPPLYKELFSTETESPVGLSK

The target of assay [3] is human Retinoid X Receptor beta (RXRb), RXRB (gene 6257) (UniProt P28702). The assay can be described thus: ATG_RXRb_TRANS: Attagene TRANS-FACTORIAL HepG2 Assay for human Retinoid X Receptor beta (RXRb) (AID 2283013; active = hit-call score of the fitted dose curve at least 0.9, where 1 is the maximum). The procedure, abridged: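 After a 24 h incubation with test chemical, transfected HepG2 cells carrying NR-Gal4 fusions and GAL4-UAS reporter transcription units yield RNA whose reporter cDNA is FAM-labelled, HpaI-cut and sized by capillary electrophoresis; increases over DMSO are scored.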
Sequence of human Retinoid X Receptor beta (RXRb), RXRB (gene 6257) (P28702 whole entry, looked up, the tested form may be a part): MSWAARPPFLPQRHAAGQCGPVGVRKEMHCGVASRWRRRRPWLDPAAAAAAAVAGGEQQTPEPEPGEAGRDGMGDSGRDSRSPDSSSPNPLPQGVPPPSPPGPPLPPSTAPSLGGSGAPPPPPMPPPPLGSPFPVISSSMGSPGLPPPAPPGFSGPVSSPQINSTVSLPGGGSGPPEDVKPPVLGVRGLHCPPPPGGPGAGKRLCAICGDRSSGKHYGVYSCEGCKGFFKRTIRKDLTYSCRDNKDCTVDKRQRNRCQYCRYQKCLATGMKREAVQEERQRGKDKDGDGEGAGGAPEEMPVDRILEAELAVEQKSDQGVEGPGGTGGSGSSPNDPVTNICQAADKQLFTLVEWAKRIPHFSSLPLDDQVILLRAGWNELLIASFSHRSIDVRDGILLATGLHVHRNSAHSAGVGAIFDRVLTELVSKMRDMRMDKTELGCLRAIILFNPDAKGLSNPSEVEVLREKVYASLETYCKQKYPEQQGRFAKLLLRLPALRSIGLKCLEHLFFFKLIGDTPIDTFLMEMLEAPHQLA

For assay [4], the target named is human Thyroid Receptor alpha (THRa1), THRA (gene 7067) (UniProt P10827). The assay can be described thus: ATG_THRa1_TRANS: Attagene TRANS-FACTORIAL HepG2 Assay for human Thyroid Receptor alpha (THRa1) (AID 2283014; active = hit-call score of the fitted dose curve at least 0.9, where 1 is the maximum). In a few lines: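 HepG2 cells transiently transfected with chimeric NR-Gal4 and GAL4-UAS reporter units, dosed 24 h. Reporter mRNA quantified by RT-PCR, fluorescent labeling, HpaI digestion and capillary electrophoresis; gain-of-signal fit versus DMSO.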
Sequence of human Thyroid Receptor alpha (THRa1), THRA (gene 7067) (P10827 whole entry, looked up, the tested form may be a part): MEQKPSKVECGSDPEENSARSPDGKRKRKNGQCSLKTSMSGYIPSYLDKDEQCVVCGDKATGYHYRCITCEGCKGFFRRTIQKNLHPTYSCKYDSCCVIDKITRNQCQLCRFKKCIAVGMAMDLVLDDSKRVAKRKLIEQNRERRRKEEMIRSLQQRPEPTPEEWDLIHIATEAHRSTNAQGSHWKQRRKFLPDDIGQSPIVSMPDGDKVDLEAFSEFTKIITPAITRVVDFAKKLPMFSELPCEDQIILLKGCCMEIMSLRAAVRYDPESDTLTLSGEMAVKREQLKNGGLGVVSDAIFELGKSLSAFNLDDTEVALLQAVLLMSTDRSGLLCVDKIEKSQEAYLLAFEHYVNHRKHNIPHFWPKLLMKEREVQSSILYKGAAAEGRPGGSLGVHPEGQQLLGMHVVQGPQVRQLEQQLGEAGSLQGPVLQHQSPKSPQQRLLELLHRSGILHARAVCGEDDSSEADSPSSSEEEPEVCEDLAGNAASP

Read-out in assay [5]: E-selectin (Homo sapiens) (UniProt P16581)
The assay can be described thus: BSK_3C_Eselectin: BioMAP Diversity Plus: 3C Assay for Eselectin Biomarker Activity (AID 2283015).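 As to outcome: cell surface E-selectin protein quantified by ELISA 24 h after dosing.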 To be noted: primary human endothelial cells (HUVEC); actives raise or lower the signal. The procedure, abridged: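 Primary human umbilical vein endothelial cells (3C system), read 24 h after compound addition; E-selectin measured by ELISA. Bidirectional curve fitting against DMSO baseline; cytotoxicity by parallel SRB total-protein staining.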

Read-out in assay [6]: Interleukin-1 alpha (IL1a), IL1A (gene 3552)
The assay can be described thus: BSK_BE3C_IL1a: BioMAP Diversity Plus: BE3C Assay for Interleukin-1 alpha (IL1a) Biomarker Activity (AID 2283016). To be noted: primary human bronchial epithelial cells; actives raise or lower the signal. The procedure, abridged:
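Measured in human lung primary bronchial epithelial cells: IL-1a by ELISA at 24 h after dosing, with bidirectional fitting against DMSO.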

Read-out in assay [7]: Monocyte Chemoattractant Protein-1 (MCP1), CCL2 (gene 6347)
The assay can be described thus: BSK_3C_MCP1: BioMAP Diversity Plus: 3C Assay for Monocyte Chemoattractant Protein-1 (MCP1) Biomarker Activity (AID 2283017). To be noted: primary human endothelial cells (HUVEC); actives raise or lower the signal. The procedure, abridged:
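Human umbilical vein endothelial cells (3C system) exposed to chemicals for 24 h; MCP-1 quantified by ELISA against the DMSO baseline with bidirectional fitting, and parallel SRB staining used to assess cytotoxicity.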

Read-out in assay [8]: Monocyte Chemoattractant Protein-1 (MCP1), CCL2 (gene 6347)
Briefly: BSK_4H_MCP1: BioMAP Diversity Plus: 4H Assay for Monocyte Chemoattractant Protein-1 (MCP1) Biomarker Activity (AID 2283018). The note with it: primary human endothelial cells (HUVEC); actives raise or lower the signal. In a few lines: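 Primary human umbilical vein endothelium is exposed to chemical for 24 h before MCP-1 is assayed by ELISA. Concentration-response fitted bidirectionally relative to DMSO.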

Read-out in assay [9]: Human Leukocyte Antigen - DR isotype (HLADR), HLA-DRA (gene 3122)
Briefly: BSK_3C_HLADR: BioMAP Diversity Plus: 3C Assay for Human Leukocyte Antigen - DR isotype (HLADR) Biomarker Activity (AID 2283019).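 As to outcome: ELISA of cell-surface HLA-DR on HUVEC 24 h after dosing.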 To be noted: primary human endothelial cells (HUVEC); actives raise or lower the signal. In a few lines:
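HUVEC monoculture, HLA-DR measured by ELISA 24 h after chemical dosing. Fitted bidirectionally against DMSO baseline; parallel SRB staining assessed cytotoxicity, with 3C proliferation read by SRB at 48 h.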

The target of assay [10] is Retinoic acid receptor RXR-alpha (Homo sapiens) (UniProt P19793). Briefly: ATG_RXRa_TRANS: Attagene TRANS-FACTORIAL HepG2 Assay for human Retinoid X Receptor alpha (RXRa) (AID 2283012; active = hit-call score of the fitted dose curve at least 0.9, where 1 is the maximum). The procedure, abridged:
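Chimeric NR-GAL4 trans-activation in HepG2, 24 h treatment; reporter transcripts quantified by fluorescence on capillary electrophoresis, analysed for upward change from DMSO.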

Sequence of E-selectin (Homo sapiens) (P16581 whole entry, looked up): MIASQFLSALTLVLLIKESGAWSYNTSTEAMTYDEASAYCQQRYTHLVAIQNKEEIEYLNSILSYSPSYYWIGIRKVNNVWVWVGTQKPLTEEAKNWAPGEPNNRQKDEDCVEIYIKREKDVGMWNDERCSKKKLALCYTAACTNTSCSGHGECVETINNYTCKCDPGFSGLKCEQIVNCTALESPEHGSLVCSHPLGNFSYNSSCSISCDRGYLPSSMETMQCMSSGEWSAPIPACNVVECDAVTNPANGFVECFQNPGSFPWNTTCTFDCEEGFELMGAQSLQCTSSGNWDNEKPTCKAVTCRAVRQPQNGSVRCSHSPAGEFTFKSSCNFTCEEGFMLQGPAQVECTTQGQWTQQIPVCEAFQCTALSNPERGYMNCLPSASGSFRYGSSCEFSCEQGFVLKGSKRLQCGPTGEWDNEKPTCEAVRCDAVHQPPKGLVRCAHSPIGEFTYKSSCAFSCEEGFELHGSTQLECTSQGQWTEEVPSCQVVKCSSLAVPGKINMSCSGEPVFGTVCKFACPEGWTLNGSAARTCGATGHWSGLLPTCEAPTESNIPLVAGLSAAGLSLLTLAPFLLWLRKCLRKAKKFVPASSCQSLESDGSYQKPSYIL
Sequence of human RAR-related Orphan Receptor beta (RORb), RORB (gene 6096) (Q92753 whole entry, looked up, the tested form may be a part): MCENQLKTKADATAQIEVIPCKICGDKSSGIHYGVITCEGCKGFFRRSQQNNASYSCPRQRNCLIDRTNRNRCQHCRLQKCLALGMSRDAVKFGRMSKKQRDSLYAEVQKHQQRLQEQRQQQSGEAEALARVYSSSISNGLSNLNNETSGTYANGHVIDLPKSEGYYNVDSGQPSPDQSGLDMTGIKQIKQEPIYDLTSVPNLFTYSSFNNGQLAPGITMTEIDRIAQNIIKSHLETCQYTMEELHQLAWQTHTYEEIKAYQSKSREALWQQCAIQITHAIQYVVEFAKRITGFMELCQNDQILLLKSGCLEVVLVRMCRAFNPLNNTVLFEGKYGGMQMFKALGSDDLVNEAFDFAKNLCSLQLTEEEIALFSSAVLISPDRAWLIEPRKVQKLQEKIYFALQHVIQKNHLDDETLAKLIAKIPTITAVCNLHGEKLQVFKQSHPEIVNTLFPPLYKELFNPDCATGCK
Sequence of Retinoic acid receptor RXR-alpha (Homo sapiens) (P19793 whole entry, looked up, the tested form may be a part): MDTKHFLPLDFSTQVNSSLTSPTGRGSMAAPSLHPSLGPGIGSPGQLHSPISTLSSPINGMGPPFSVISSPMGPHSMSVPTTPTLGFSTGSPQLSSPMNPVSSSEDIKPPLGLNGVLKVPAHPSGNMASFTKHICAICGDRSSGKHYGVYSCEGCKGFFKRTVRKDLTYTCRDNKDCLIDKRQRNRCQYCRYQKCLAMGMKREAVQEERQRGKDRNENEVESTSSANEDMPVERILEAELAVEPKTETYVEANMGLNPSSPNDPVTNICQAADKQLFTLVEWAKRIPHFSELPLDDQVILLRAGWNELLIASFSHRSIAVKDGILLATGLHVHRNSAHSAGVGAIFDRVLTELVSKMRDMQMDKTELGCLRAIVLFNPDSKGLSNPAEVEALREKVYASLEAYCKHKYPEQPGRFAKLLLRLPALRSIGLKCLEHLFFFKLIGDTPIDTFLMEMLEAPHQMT

Turning to `CN(C)NC(=O)CCC(=O)O`, the compound was classed as inactive in assay [1], in assay [2], in [3], in [4], in assay [5] and in assay [6]. Moreover, the outcome in assay [7], in assay [8] and in [9] was inactive.
Turning to `CCCOc1nn(C(=O)NS(=O)(=O)c2ccccc2C(=O)OC)c(=O)n1C`, the compound was classed as inactive in assay [1], in assay [10], in [4], in [5], in assay [6] and in assay [7]. Besides, the outcome in assay [8] and in assay [9] was inactive.
For `CCCSP(=O)(OCC)Oc1ccc(Br)cc1Cl` (stereo unspecified), the outcome in [1], in assay [2], in assay [5], in [6], in assay [7] and in assay [9] was inactive. In assay [8], the AC50 (usually the concentration at which the activity in the assay is half-maximal) was 28.9 µM (active).
For the compound `CNC(=O)Oc1cccc2c1OC(C)(C)O2`, the compound was called inactive in assay [1], in [3], in [6], in assay [7] and in assay [8]. Moreover, the values for the AC50 in assay [5] and in assay [9] were 27.3 µM (active) and 28.6 µM (active), respectively.
As for `COP(=O)(OC)C(O)C(Cl)(Cl)Cl` (stereo unspecified), the outcome in [1], in assay [2], in [3], in [4], in assay [5] and in assay [6] was inactive. Further, the outcome in assay [7], in assay [8] and in assay [9] was inactive.
With `CC(C)=CC1C(C(=O)OCN2C(=O)C3=C(CCCC3)C2=O)C1(C)C` (stereo unspecified), the result in assay [1], in assay [2], in [3], in assay [4], in [6] and in assay [8] was inactive. Further, the results for the AC50 in assay [5], in [7] and in [9] were 26.9 µM (active), 7.53 µM (active) and 27.9 µM (active), respectively.
As to `CNC(=O)ON=C(SC)C(=O)N(C)C`, the result in assay [1], in [3], in assay [5], in assay [6], in assay [7] and in assay [8] was inactive. Further, in [9], the result was inactive.
As for `O=c1ccc(=O)[nH][nH]1`, the result in assay [1], in assay [2], in assay [3], in assay [4], in assay [5] and in [6] was inactive. Moreover, the outcome in [7], in assay [8] and in assay [9] was inactive.
Regarding `CC[C@H](C)[C@H]1O[C@]2(C=C[C@@H]1C)C[C@@H]1C[C@@H](C/C=C(\C)[C@@H](O[C@H]3C[C@H](OC)[C@@H](O[C@H]4C[C@H](OC)[C@@H](NC)[C@H](C)O4)[C@H](C)O3)[C@@H](C)/C=C/C=C3\CO[C@@H]4[C@H](O)C(C)=C[C@@H](C(=O)O1)[C@]34O)O2`, the compound was called inactive in assay [1], in [2] and in assay [10]. The AC50 was 8.63 µM (active) in assay [5]; 7.71 µM (active) in [6]; 3.66 µM (active) in assay [7]; 2.88 µM (active) in assay [8]; 3.38 µM (active) in assay [9].
In the case of `CN(C)[C@@H]1C(=O)C(C(N)=O)=C(O)[C@@]2(O)C(=O)C3=C(O)c4c(O)cccc4[C@@](C)(O)[C@H]3[C@H](O)[C@@H]12`, the compound was called inactive in assay [1], in [3], in assay [4], in [5], in assay [6] and in assay [7]. The outcome in [8] and in assay [9] was inactive.
In the case of `CCC(=NOC/C=C/Cl)C1=C(O)CC(C2CCOCC2)CC1=O` (stereo unspecified), the outcome in assay [1], in assay [2], in assay [3], in assay [4], in assay [5] and in assay [6] was inactive. Also, the outcome in assay [7], in assay [8] and in assay [9] was inactive.
Take `CC(=NC#N)N(C)Cc1ccc(Cl)nc1`: the compound was called inactive in assay [1], in assay [2], in [3], in [5], in assay [6] and in assay [7]. Moreover, the result in assay [8] and in [9] was inactive.
As to `CC(C1CC1)C(O)(Cn1cncn1)c1ccc(Cl)cc1` (stereo unspecified), the call in [1], in assay [2], in [3], in assay [5], in assay [6] and in [7] was inactive. For the same compound, the result in [8] and in assay [9] was inactive.
As for `COc1cc(OC)nc(Sc2cccc(Cl)c2C(=O)O)n1`, the compound was classed as inactive in assay [2], in [3], in assay [4], in [5], in assay [6] and in assay [7]. Moreover, the outcome in [8] and in assay [9] was inactive.
For `COP(=O)(NC(C)=O)SC` (stereo unspecified), the outcome in assay [1], in assay [2], in assay [10], in [3], in assay [4] and in [5] was inactive. Also, the outcome in [6], in [7], in [8] and in assay [9] was inactive.
On to `CCCCOC(=O)[C@@H](C)Oc1ccc(Oc2ccc(C#N)cc2F)cc1`, for which the compound was called inactive in assay [1], in assay [2], in [4], in [5], in assay [6] and in [7]. Further, the outcome in assay [8] and in [9] was inactive.
On to `O=C(O)c1cc(Oc2ccc(C(F)(F)F)cc2Cl)ccc1[N+](=O)[O-]`, for which the call in [2], in assay [3], in [4], in [5], in [6] and in assay [7] was inactive. Besides, the outcome in assay [8] and in [9] was inactive.
As for `CSc1nnc(C(C)(C)C)c(=O)n1N`, the compound was called inactive in assay [1], in assay [3], in assay [4], in assay [5], in assay [6] and in assay [7]. In assay [8], the result was inactive.
As for `C[N+]1(C)CCCCC1`, the result in assay [2], in assay [10], in [3], in assay [4], in [5] and in [6] was inactive. The result in [7], in [8] and in assay [9] was inactive.
As to `CCOP(=S)(Oc1cnc(C(C)(C)C)nc1)OC(C)C` (stereo unspecified), the compound was classed as inactive in assay [1], in assay [3], in [4] and in assay [6]. Further, the AC50 in assay [5] is 31.2 µM (active); in assay [7], 38 µM (active); in assay [8], 33.4 µM (active); in assay [9], 31.3 µM (active).
`Cc1nn(-c2cc(NS(C)(=O)=O)c(Cl)cc2Cl)c(=O)n1C(F)F`: the outcome in assay [1], in assay [2], in [4], in [5], in assay [6] and in [7] was inactive. For the same compound, the outcome in assay [8] and in assay [9] was inactive.
Take `O=[N+]([O-])c1cc(C(F)(F)F)c(Cl)c([N+](=O)[O-])c1Nc1ncc(C(F)(F)F)cc1Cl`: the result in assay [1], in assay [2], in assay [3] and in assay [4] was inactive. In addition, the AC50 was 1.47 µM (active) and 3.24 µM (active) in assay [5]; 1.95 µM (active) and 6.28 µM (active) in [6]; 3.5 µM (active) and 4.23 µM (active) in assay [7]; 738 nM (active) and 3.46 µM (active) in assay [8]; 919 nM (active) and 1.74 µM (active) in assay [9].
